# Legend:
# Test in all cases: PBM; 200 nM protein, PBS
# Settings in all cases: dsDNA, one strand shown
# HOXA2 [1] = biological target: HOXA2 (Homo sapiens, UniProt O43364 129-215, R185T)
# HOXA2 [2] = biological target: HOXA2 (Homo sapiens, UniProt O43364 129-215)
# HOXB9 [3] = biological target: HOXB9 (Homo sapiens, UniProt P17482 171-250)
# HOXB9 [4] = biological target: HOXB9 (Homo sapiens, UniProt P17482 171-250, R186Q)
# HOXA2 [5] = biological target: HOXA2 (Homo sapiens, UniProt O43364 129-215, Y150S)
# ALX3 [6] = biological target: ALX3 (Homo sapiens, UniProt O95076 139-225, N203Q)
# ALX3 [7] = biological target: ALX3 (Homo sapiens, UniProt O95076 139-225)
# ALX3 [8] = biological target: ALX3 (Homo sapiens, UniProt O95076 139-225, N203S)
# HOXA4 [9] = biological target: HOXA4 (Homo sapiens, UniProt Q00056 201-287, R217L)
# HOXA4 [10] = biological target: HOXA4 (Homo sapiens, UniProt Q00056 201-287)
# MSX2 [11] = biological target: MSX2 (Homo sapiens, UniProt P35548 130-214)
# MSX2 [12] = biological target: MSX2 (Homo sapiens, UniProt P35548 130-214, F161Y)
# SIX6 = biological target: T1, SIX6 (Homo sapiens, UniProt O95475 114-200, T139Q)
# T1 sequence: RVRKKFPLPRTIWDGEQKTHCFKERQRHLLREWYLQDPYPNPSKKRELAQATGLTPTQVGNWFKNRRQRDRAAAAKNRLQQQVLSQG
# NKX2-6 = biological target: T2, NKX2-6 (Homo sapiens, UniProt A6NCS4 118-204, R150C)
# T2 sequence: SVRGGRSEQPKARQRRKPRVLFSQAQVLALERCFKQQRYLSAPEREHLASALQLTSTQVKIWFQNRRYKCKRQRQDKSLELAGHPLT
# CRX = CRX (Homo sapiens, UniProt O43186 26-111, R41L)
# HOXB6 = HOXB6 (Homo sapiens, UniProt P17509 132-218)
# Sequence of HOXB6 (P17509 132-218): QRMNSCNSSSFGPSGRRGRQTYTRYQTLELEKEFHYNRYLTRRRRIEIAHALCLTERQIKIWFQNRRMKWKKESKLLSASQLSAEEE
# Sequence of HOXB9 (Homo sapiens, UniProt P17482 171-250) (P17482 171-250): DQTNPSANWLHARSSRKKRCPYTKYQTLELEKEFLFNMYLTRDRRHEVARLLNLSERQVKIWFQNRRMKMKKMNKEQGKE
# Sequence of HOXA2 (Homo sapiens, UniProt O43364 129-215) (O43364 129-215): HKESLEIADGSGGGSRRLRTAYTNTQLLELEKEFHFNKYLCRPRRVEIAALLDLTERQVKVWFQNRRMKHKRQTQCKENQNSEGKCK
# Sequence of HOXB9 (Homo sapiens, UniProt P17482 171-250, R186Q) (P17482 171-250 R186Q): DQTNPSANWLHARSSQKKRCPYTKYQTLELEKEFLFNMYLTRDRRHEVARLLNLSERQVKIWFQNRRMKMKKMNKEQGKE
# Sequence of HOXA2 (Homo sapiens, UniProt O43364 129-215, R185T) (O43364 129-215 R185T): as the sequence (O43364 129-215) above, with R57T counted along it
# Sequence of HOXA2 (Homo sapiens, UniProt O43364 129-215, Y150S) (O43364 129-215 Y150S): as the sequence (O43364 129-215) above, with Y22S counted along it
# Sequence of ALX3 (Homo sapiens, UniProt O95076 139-225, N203Q) (O95076 139-225 N203Q): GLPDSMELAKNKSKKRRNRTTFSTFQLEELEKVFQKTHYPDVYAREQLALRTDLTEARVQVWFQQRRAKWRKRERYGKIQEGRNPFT
# Sequence of ALX3 (Homo sapiens, UniProt O95076 139-225) (O95076 139-225): as the sequence (O95076 139-225 N203Q) above, with Q65N counted along it
# Sequence of MSX2 (Homo sapiens, UniProt P35548 130-214, F161Y) (P35548 130-214 F161Y): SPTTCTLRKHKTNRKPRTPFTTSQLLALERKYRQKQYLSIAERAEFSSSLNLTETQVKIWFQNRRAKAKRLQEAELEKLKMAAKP
# Sequence of CRX (O43186 26-111 R41L): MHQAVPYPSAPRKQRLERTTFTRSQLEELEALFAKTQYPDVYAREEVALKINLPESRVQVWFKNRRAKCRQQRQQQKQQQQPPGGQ
# Sequence of HOXA4 (Homo sapiens, UniProt Q00056 201-287, R217L) (Q00056 201-287 R217L): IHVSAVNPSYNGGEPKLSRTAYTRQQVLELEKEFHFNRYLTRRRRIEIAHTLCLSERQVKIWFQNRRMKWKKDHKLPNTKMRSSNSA
# Sequence of ALX3 (Homo sapiens, UniProt O95076 139-225, N203S) (O95076 139-225 N203S): as the sequence (O95076 139-225 N203Q) above, with Q65S counted along it
# Sequence of HOXA4 (Homo sapiens, UniProt Q00056 201-287) (Q00056 201-287): as the sequence (Q00056 201-287 R217L) above, with L17R counted along it
# Sequence of MSX2 (Homo sapiens, UniProt P35548 130-214) (P35548 130-214): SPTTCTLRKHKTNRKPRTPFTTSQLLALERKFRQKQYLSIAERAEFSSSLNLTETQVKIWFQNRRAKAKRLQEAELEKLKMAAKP
sequence,measurement,setting,value
AACTATTG,binding signal,HOXA2 [1],"8.83 upbm affinity estimate (log intensity, higher = more binding, comparable within an allelic series)"
same,binding signal,HOXA2 [2],"8.91 upbm affinity estimate (log intensity, higher = more binding, comparable within an allelic series)"
AGGCTAAT,binding signal,HOXB9 [3],"9.89 upbm affinity estimate (log intensity, higher = more binding, comparable within an allelic series)"
same,binding signal,HOXB9 [4],"9.92 upbm affinity estimate (log intensity, higher = more binding, comparable within an allelic series)"
AGATGTAA,binding signal,HOXA2 [1],"9.25 upbm affinity estimate (log intensity, higher = more binding, comparable within an allelic series)"
same,binding signal,HOXA2 [2],"9.27 upbm affinity estimate (log intensity, higher = more binding, comparable within an allelic series)"
ACAATACC,binding signal,HOXB9 [3],"9.73 upbm affinity estimate (log intensity, higher = more binding, comparable within an allelic series)"
AAACATAA,binding signal,HOXA2 [1],"9.4 upbm affinity estimate (log intensity, higher = more binding, comparable within an allelic series)"
same,binding signal,HOXA2 [2],"9.53 upbm affinity estimate (log intensity, higher = more binding, comparable within an allelic series)"
GTTTGCAA,binding signal,HOXA2 [1],"8.76 upbm affinity estimate (log intensity, higher = more binding, comparable within an allelic series)"
same,binding signal,HOXA2 [2],"8.78 upbm affinity estimate (log intensity, higher = more binding, comparable within an allelic series)"
ATAGAAAT,binding signal,HOXA2 [1],"9.28 upbm affinity estimate (log intensity, higher = more binding, comparable within an allelic series)"
same,binding signal,HOXA2 [2],"9.2 upbm affinity estimate (log intensity, higher = more binding, comparable within an allelic series)"
AACAAATA,binding signal,HOXB9 [3],"10.1 upbm affinity estimate (log intensity, higher = more binding, comparable within an allelic series)"
same,binding signal,HOXB9 [4],"9.97 upbm affinity estimate (log intensity, higher = more binding, comparable within an allelic series)"
AATTGGGC,binding signal,HOXA2 [1],"9.64 upbm affinity estimate (log intensity, higher = more binding, comparable within an allelic series)"
same,binding signal,HOXA2 [5],"10.6 upbm affinity estimate (log intensity, higher = more binding, comparable within an allelic series)"
same,binding signal,HOXA2 [2],"9.35 upbm affinity estimate (log intensity, higher = more binding, comparable within an allelic series)"
ATCAGAAA,binding signal,HOXA2 [1],"8.59 upbm affinity estimate (log intensity, higher = more binding, comparable within an allelic series)"
same,binding signal,HOXA2 [5],"10.6 upbm affinity estimate (log intensity, higher = more binding, comparable within an allelic series)"
same,binding signal,HOXA2 [2],"8.63 upbm affinity estimate (log intensity, higher = more binding, comparable within an allelic series)"
ATATAGTA,binding signal,HOXB9 [3],"10.2 upbm affinity estimate (log intensity, higher = more binding, comparable within an allelic series)"
same,binding signal,ALX3 [6],"8.55 upbm affinity estimate (log intensity, higher = more binding, comparable within an allelic series)"
same,binding signal,HOXB9 [4],"10.1 upbm affinity estimate (log intensity, higher = more binding, comparable within an allelic series)"
AACTAAAA,binding signal,HOXA2 [1],"8.87 upbm affinity estimate (log intensity, higher = more binding, comparable within an allelic series)"
same,binding signal,HOXA2 [5],"10.6 upbm affinity estimate (log intensity, higher = more binding, comparable within an allelic series)"
same,binding signal,HOXA2 [2],"8.87 upbm affinity estimate (log intensity, higher = more binding, comparable within an allelic series)"
TAAACATA,binding signal,HOXA2 [1],"8.59 upbm affinity estimate (log intensity, higher = more binding, comparable within an allelic series)"
same,binding signal,HOXA2 [2],"8.55 upbm affinity estimate (log intensity, higher = more binding, comparable within an allelic series)"
TATCAAAA,binding signal,HOXA2 [1],"8.75 upbm affinity estimate (log intensity, higher = more binding, comparable within an allelic series)"
same,binding signal,HOXA2 [2],"8.82 upbm affinity estimate (log intensity, higher = more binding, comparable within an allelic series)"
AATGTGAA,binding signal,HOXB9 [3],"10 upbm affinity estimate (log intensity, higher = more binding, comparable within an allelic series)"
same,binding signal,ALX3 [6],"8.3 upbm affinity estimate (log intensity, higher = more binding, comparable within an allelic series)"
same,binding signal,ALX3 [7],"9.35 upbm affinity estimate (log intensity, higher = more binding, comparable within an allelic series)"
same,binding signal,HOXB9 [4],"9.94 upbm affinity estimate (log intensity, higher = more binding, comparable within an allelic series)"
same,binding signal,ALX3 [8],"8.37 upbm affinity estimate (log intensity, higher = more binding, comparable within an allelic series)"
ATAGATAA,binding signal,HOXB9 [3],"10.4 upbm affinity estimate (log intensity, higher = more binding, comparable within an allelic series)"
same,binding signal,HOXB9 [4],"10.4 upbm affinity estimate (log intensity, higher = more binding, comparable within an allelic series)"
AAAAATAT,binding signal,HOXA4 [9],"10.8 upbm affinity estimate (log intensity, higher = more binding, comparable within an allelic series)"
same,binding signal,HOXA4 [10],"11.1 upbm affinity estimate (log intensity, higher = more binding, comparable within an allelic series)"
AAATCAGC,binding signal,HOXA2 [1],"9.59 upbm affinity estimate (log intensity, higher = more binding, comparable within an allelic series)"
same,binding signal,HOXA2 [5],"10.7 upbm affinity estimate (log intensity, higher = more binding, comparable within an allelic series)"
same,binding signal,HOXA2 [2],"9.43 upbm affinity estimate (log intensity, higher = more binding, comparable within an allelic series)"
AAACTTAA,binding signal,HOXA2 [1],"8.91 upbm affinity estimate (log intensity, higher = more binding, comparable within an allelic series)"
same,binding signal,HOXA2 [2],"8.97 upbm affinity estimate (log intensity, higher = more binding, comparable within an allelic series)"
GACCATCA,binding signal,HOXA2 [1],"8.84 upbm affinity estimate (log intensity, higher = more binding, comparable within an allelic series)"
same,binding signal,HOXA2 [5],"10.6 upbm affinity estimate (log intensity, higher = more binding, comparable within an allelic series)"
same,binding signal,HOXA2 [2],"9.24 upbm affinity estimate (log intensity, higher = more binding, comparable within an allelic series)"
ACAACTTA,binding signal,HOXA2 [1],"9.5 upbm affinity estimate (log intensity, higher = more binding, comparable within an allelic series)"
same,binding signal,HOXA2 [5],"10.7 upbm affinity estimate (log intensity, higher = more binding, comparable within an allelic series)"
same,binding signal,HOXA2 [2],"9.5 upbm affinity estimate (log intensity, higher = more binding, comparable within an allelic series)"
CATCTACG,binding signal,HOXA2 [1],"8.85 upbm affinity estimate (log intensity, higher = more binding, comparable within an allelic series)"
same,binding signal,HOXA2 [5],"10.7 upbm affinity estimate (log intensity, higher = more binding, comparable within an allelic series)"
same,binding signal,HOXA2 [2],"9.05 upbm affinity estimate (log intensity, higher = more binding, comparable within an allelic series)"
CACACTAA,binding signal,HOXB9 [3],"9.92 upbm affinity estimate (log intensity, higher = more binding, comparable within an allelic series)"
same,binding signal,MSX2 [11],"10.8 upbm affinity estimate (log intensity, higher = more binding, comparable within an allelic series)"
same,binding signal,HOXB9 [4],"9.82 upbm affinity estimate (log intensity, higher = more binding, comparable within an allelic series)"
same,binding signal,MSX2 [12],"10.7 upbm affinity estimate (log intensity, higher = more binding, comparable within an allelic series)"
CTATTCAA,binding signal,HOXA2 [1],"9.27 upbm affinity estimate (log intensity, higher = more binding, comparable within an allelic series)"
same,binding signal,HOXA2 [5],"10.8 upbm affinity estimate (log intensity, higher = more binding, comparable within an allelic series)"
same,binding signal,HOXA2 [2],"9.17 upbm affinity estimate (log intensity, higher = more binding, comparable within an allelic series)"
AGATGACC,binding signal,HOXA2 [1],"9.18 upbm affinity estimate (log intensity, higher = more binding, comparable within an allelic series)"
same,binding signal,HOXA2 [5],"10.5 upbm affinity estimate (log intensity, higher = more binding, comparable within an allelic series)"
same,binding signal,HOXA2 [2],"9.29 upbm affinity estimate (log intensity, higher = more binding, comparable within an allelic series)"
TAACTTAA,binding signal,HOXB9 [3],"10.2 upbm affinity estimate (log intensity, higher = more binding, comparable within an allelic series)"
same,binding signal,HOXB9 [4],"10.1 upbm affinity estimate (log intensity, higher = more binding, comparable within an allelic series)"
ATTTCATC,binding signal,HOXA2 [1],"8.72 upbm affinity estimate (log intensity, higher = more binding, comparable within an allelic series)"
same,binding signal,HOXA2 [5],"10.6 upbm affinity estimate (log intensity, higher = more binding, comparable within an allelic series)"
same,binding signal,HOXA2 [2],"8.75 upbm affinity estimate (log intensity, higher = more binding, comparable within an allelic series)"
AGAAATTA,binding signal,HOXB9 [3],"10.7 upbm affinity estimate (log intensity, higher = more binding, comparable within an allelic series)"
same,binding signal,HOXB9 [4],"10.5 upbm affinity estimate (log intensity, higher = more binding, comparable within an allelic series)"
ATTACGTC,binding signal,HOXB9 [3],"10 upbm affinity estimate (log intensity, higher = more binding, comparable within an allelic series)"
same,binding signal,HOXB9 [4],"10.2 upbm affinity estimate (log intensity, higher = more binding, comparable within an allelic series)"
AGATACCC,binding signal,SIX6,"11.2 upbm affinity estimate (log intensity, higher = more binding, comparable within an allelic series)"
ACCGGTGG,binding signal,NKX2-6,"9.26 upbm affinity estimate (log intensity, higher = more binding, comparable within an allelic series)"
CGTTTAAA,binding signal,HOXB9 [3],"10.2 upbm affinity estimate (log intensity, higher = more binding, comparable within an allelic series)"
same,binding signal,HOXB9 [4],"9.99 upbm affinity estimate (log intensity, higher = more binding, comparable within an allelic series)"
AATACAAT,binding signal,HOXB9 [3],"10 upbm affinity estimate (log intensity, higher = more binding, comparable within an allelic series)"
same,binding signal,HOXB9 [4],"9.98 upbm affinity estimate (log intensity, higher = more binding, comparable within an allelic series)"
CATAATCG,binding signal,HOXB9 [3],"10.5 upbm affinity estimate (log intensity, higher = more binding, comparable within an allelic series)"
same,binding signal,HOXB9 [4],"10.3 upbm affinity estimate (log intensity, higher = more binding, comparable within an allelic series)"
CCCCAACC,binding signal,NKX2-6,"9.37 upbm affinity estimate (log intensity, higher = more binding, comparable within an allelic series)"
ATGATTTA,binding signal,HOXB9 [3],"10.6 upbm affinity estimate (log intensity, higher = more binding, comparable within an allelic series)"
same,binding signal,HOXB9 [4],"10.4 upbm affinity estimate (log intensity, higher = more binding, comparable within an allelic series)"
ATTTAATC,binding signal,HOXB9 [3],"10.8 upbm affinity estimate (log intensity, higher = more binding, comparable within an allelic series)"
same,binding signal,HOXB9 [4],"10.7 upbm affinity estimate (log intensity, higher = more binding, comparable within an allelic series)"
same,binding signal,CRX,"12.3 upbm affinity estimate (log intensity, higher = more binding, comparable within an allelic series)"
AAGATCAT,binding signal,HOXB9 [3],"9.78 upbm affinity estimate (log intensity, higher = more binding, comparable within an allelic series)"
same,binding signal,HOXB9 [4],"9.78 upbm affinity estimate (log intensity, higher = more binding, comparable within an allelic series)"
AGGAATAA,binding signal,HOXB9 [3],"9.91 upbm affinity estimate (log intensity, higher = more binding, comparable within an allelic series)"
same,binding signal,HOXB9 [4],"9.78 upbm affinity estimate (log intensity, higher = more binding, comparable within an allelic series)"
AATCAATA,binding signal,HOXB9 [3],"10.5 upbm affinity estimate (log intensity, higher = more binding, comparable within an allelic series)"
same,binding signal,HOXB9 [4],"10.4 upbm affinity estimate (log intensity, higher = more binding, comparable within an allelic series)"
AAGTAATC,binding signal,HOXB9 [3],"9.94 upbm affinity estimate (log intensity, higher = more binding, comparable within an allelic series)"
same,binding signal,HOXB9 [4],"9.94 upbm affinity estimate (log intensity, higher = more binding, comparable within an allelic series)"
ATATTTCC,binding signal,HOXB9 [3],"9.97 upbm affinity estimate (log intensity, higher = more binding, comparable within an allelic series)"
same,binding signal,HOXB9 [4],"9.85 upbm affinity estimate (log intensity, higher = more binding, comparable within an allelic series)"
AATACCAT,binding signal,HOXB9 [3],"9.98 upbm affinity estimate (log intensity, higher = more binding, comparable within an allelic series)"
same,binding signal,HOXB9 [4],"9.96 upbm affinity estimate (log intensity, higher = more binding, comparable within an allelic series)"
same,binding signal,HOXB6,"10.3 upbm affinity estimate (log intensity, higher = more binding, comparable within an allelic series)"

# Reference: article PMC11006913
